Test in all cases: DAPPL (digital affinity profiling via proximity ligation, sequencing); 10 mM Tris-HCl pH 7.5, 50 mM NaCl, 1 mM DTT, 4% glycerol, room temperature, 30 min; GST-TFs on glutathione beads, 16-mer random dsDNA library, 0.1% formaldehyde crosslink after washing; high values mean tight binding
One assay concerns the target T1, FEV (Homo sapiens, UniProt Q99581 1-238).
T1 sequence: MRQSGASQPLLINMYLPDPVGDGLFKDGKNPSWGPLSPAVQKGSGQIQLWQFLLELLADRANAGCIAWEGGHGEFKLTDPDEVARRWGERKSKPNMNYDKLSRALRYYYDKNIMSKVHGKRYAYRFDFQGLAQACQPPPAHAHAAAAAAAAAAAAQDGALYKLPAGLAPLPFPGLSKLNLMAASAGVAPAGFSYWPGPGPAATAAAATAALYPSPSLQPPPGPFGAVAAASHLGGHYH
As to conditions: protein: recombinant; tags: N-terminal GST; dsDNA, one strand shown. In short, it runs like this:
(§1)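 Yeast served to express human transcription factors as GST fusions, which were then captured on glutathione beads and labelled with DNA barcodes. Pooled with a tag-only sample, they were incubated with 200 nmole of a 16-mer random double-stranded DNA library for 30 min at room temperature in Tris/NaCl/DTT/glycerol buffer, washed, crosslinked with 0.1% formaldehyde, ligated by proximity, amplified by PCR and sequenced. Dividing each hexamer's read frequency for a factor by its frequency for the tag-only sample gives the binding signal.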

The next assay addresses ETV5 (Homo sapiens, UniProt P41161 1-510). The following applies: protein: recombinant; tags: N-terminal GST; dsDNA, one strand shown. In short, it runs like this:
as §1

A further assay addresses HSF1 (Homo sapiens, UniProt Q00613 1-529). As to conditions: protein: recombinant; tags: N-terminal GST; chain copies: 3; dsDNA, one strand shown. In short, it runs like this:
as §1

In another assay the target is T2, SPIC (Homo sapiens, UniProt Q8N5J4 1-248).
T2 sequence: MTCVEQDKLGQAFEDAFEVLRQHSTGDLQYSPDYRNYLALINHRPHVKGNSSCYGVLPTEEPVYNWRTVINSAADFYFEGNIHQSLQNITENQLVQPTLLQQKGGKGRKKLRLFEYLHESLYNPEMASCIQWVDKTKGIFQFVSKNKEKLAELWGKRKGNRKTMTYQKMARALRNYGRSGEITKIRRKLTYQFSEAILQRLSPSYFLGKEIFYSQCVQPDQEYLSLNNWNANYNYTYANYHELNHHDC
The following applies: protein: recombinant; tags: N-terminal GST; dsDNA, one strand shown. In short, it runs like this: as §1

In another assay the target is ELF4 (Homo sapiens, UniProt Q99607 1-663). As to conditions: protein: recombinant; tags: N-terminal GST; dsDNA, one strand shown. The method, boiled down: as §1
ELF4, sequence (Q99607 whole entry): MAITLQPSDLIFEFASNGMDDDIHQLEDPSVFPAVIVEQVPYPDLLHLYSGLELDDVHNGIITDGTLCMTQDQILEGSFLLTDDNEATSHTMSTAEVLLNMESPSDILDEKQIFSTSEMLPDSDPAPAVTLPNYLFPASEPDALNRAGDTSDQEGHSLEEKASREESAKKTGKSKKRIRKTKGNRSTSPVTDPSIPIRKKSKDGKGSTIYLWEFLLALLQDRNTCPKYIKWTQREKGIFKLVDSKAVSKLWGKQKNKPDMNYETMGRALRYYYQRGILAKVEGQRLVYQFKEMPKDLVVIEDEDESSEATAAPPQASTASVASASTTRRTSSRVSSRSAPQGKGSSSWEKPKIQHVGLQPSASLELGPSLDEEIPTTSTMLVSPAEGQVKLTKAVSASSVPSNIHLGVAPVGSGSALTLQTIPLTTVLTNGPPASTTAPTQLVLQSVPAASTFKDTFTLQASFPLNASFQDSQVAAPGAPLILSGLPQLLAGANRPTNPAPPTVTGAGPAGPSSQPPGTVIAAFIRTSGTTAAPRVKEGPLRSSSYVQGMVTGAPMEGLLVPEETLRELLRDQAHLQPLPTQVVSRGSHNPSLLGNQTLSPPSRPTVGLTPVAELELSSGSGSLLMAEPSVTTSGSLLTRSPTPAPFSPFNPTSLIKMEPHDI
A further assay addresses T3, ELK4 (Homo sapiens, UniProt P28324-2 1-405).
T3 sequence: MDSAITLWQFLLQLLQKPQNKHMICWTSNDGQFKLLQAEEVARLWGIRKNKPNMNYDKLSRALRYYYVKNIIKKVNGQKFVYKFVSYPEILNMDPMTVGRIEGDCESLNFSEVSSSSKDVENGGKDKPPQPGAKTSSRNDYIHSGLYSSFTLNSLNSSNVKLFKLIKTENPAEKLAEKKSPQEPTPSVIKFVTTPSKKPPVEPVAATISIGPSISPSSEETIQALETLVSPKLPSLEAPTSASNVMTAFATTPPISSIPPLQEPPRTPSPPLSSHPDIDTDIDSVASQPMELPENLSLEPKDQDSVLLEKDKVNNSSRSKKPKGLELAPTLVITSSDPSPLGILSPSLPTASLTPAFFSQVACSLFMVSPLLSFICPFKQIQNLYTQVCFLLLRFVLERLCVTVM
As to conditions: protein: recombinant; tags: N-terminal GST; dsDNA, one strand shown. In short, it runs like this: as §1

Another assay concerns the target T4, ETV2 (Homo sapiens, UniProt O00321 1-342).
T4 sequence: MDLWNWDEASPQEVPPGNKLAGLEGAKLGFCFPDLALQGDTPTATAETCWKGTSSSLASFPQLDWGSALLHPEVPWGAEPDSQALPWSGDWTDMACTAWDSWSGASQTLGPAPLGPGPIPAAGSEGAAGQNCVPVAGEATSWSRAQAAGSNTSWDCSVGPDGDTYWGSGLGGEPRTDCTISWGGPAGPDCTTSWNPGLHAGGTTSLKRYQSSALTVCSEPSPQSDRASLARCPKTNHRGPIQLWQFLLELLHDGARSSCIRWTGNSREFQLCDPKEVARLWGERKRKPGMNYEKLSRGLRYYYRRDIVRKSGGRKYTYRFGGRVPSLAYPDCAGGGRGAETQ
The following applies: protein: recombinant; tags: N-terminal GST; dsDNA, one strand shown. In short, it runs like this: as §1

For another assay, the target named is T5, ELF3 (Homo sapiens, UniProt P78545 1-371).
T5 sequence: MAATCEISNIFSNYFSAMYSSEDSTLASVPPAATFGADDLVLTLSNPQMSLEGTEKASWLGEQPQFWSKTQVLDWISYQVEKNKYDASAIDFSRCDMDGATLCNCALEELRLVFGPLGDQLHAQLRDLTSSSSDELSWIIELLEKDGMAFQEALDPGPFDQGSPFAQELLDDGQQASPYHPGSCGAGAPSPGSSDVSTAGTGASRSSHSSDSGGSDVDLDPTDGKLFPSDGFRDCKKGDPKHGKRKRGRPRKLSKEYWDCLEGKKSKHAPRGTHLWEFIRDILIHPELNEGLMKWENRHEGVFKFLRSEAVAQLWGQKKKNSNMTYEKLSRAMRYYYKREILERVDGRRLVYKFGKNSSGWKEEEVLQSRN
The following applies: protein: recombinant; tags: N-terminal GST; dsDNA, one strand shown. The method, boiled down:
as §1

The next assay has as its target CRX (Homo sapiens, UniProt O43186 1-299). As to conditions: protein: recombinant; tags: N-terminal GST; dsDNA, one strand shown. The method, boiled down: as §1
The target in another assay is ETV1 (Homo sapiens, UniProt P50549 1-477). The following applies: protein: recombinant; tags: N-terminal GST; dsDNA, one strand shown. In short, it runs like this: as §1
ETV1, sequence (P50549 whole entry): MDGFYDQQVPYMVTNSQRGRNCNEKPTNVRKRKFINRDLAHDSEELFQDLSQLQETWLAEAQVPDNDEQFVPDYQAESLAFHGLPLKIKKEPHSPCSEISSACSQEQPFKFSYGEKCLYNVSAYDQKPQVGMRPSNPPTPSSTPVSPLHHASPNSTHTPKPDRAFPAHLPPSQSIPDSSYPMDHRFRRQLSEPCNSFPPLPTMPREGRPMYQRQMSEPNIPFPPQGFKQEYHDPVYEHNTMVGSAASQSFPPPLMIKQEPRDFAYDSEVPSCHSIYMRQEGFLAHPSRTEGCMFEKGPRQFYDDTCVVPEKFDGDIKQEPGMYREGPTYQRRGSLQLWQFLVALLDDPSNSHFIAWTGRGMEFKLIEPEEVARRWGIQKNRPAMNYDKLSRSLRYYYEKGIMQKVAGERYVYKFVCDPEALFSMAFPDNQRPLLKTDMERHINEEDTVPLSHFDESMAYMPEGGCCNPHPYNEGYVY
The next assay concerns the target T6, ERF (Homo sapiens, UniProt P50548 1-548).
T6 sequence: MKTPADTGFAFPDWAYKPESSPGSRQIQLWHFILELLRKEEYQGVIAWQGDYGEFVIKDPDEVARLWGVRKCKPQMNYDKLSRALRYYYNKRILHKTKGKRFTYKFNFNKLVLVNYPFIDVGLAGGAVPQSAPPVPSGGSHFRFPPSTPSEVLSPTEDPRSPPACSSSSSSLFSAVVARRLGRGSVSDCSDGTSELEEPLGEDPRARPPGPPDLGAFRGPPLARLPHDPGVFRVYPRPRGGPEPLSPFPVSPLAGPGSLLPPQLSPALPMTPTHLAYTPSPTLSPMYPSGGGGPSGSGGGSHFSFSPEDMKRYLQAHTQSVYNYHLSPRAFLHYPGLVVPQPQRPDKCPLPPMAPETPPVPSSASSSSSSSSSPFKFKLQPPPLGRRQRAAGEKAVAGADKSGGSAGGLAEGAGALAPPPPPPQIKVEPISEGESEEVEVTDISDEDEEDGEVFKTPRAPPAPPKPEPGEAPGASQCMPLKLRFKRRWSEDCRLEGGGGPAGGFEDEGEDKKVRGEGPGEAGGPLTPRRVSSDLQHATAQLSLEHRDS
The following applies: protein: recombinant; tags: N-terminal GST; dsDNA, one strand shown. The method, boiled down:
as §1

In the next assay the target is T7, ETV3L (Homo sapiens, UniProt Q6ZN32 1-361).
T7 sequence: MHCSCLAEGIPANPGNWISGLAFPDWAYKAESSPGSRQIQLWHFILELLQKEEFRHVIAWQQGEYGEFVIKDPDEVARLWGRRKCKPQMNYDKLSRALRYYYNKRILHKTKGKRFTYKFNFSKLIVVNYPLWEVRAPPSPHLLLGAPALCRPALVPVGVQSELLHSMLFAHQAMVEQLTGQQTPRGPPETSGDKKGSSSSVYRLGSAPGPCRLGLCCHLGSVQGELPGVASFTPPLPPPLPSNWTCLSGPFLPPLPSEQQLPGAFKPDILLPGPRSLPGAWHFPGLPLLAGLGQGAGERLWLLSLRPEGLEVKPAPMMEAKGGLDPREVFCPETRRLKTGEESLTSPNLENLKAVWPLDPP
The following applies: protein: recombinant; tags: N-terminal GST; dsDNA, one strand shown. The method, boiled down: as §1

For a further assay, the target named is T8, ETS2 (Homo sapiens, UniProt P15036 1-469).
T8 sequence: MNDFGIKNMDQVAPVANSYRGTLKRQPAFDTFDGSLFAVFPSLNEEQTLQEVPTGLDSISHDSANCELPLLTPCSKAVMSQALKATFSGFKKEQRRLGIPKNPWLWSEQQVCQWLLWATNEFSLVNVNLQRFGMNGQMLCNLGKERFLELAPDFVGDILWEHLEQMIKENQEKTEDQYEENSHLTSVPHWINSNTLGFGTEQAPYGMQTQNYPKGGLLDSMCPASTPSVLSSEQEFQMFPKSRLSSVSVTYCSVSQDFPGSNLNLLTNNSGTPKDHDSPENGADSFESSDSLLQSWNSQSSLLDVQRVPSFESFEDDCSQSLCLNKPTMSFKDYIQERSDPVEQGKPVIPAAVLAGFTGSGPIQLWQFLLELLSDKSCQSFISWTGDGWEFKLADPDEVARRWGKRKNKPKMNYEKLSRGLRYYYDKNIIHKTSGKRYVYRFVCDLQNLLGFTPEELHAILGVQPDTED
The following applies: protein: recombinant; tags: N-terminal GST; dsDNA, one strand shown. In short, it runs like this:
as §1

The next assay concerns the target T9, SPDEF (Homo sapiens, UniProt O95238 1-335).
T9 sequence: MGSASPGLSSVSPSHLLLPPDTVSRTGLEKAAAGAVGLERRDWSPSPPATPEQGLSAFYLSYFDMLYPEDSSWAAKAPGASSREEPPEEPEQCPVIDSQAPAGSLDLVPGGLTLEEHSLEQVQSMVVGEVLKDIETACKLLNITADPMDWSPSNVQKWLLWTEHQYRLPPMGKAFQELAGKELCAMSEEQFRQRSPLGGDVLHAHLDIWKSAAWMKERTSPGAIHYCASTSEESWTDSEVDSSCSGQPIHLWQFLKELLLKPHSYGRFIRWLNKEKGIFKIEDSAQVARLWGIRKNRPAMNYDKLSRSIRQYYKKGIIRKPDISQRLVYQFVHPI
As to conditions: protein: recombinant; tags: N-terminal GST; dsDNA, one strand shown. In short, it runs like this:
as §1

For another assay, the target named is T10, ETV7 (Homo sapiens, UniProt Q9Y603 1-341).
T10 sequence: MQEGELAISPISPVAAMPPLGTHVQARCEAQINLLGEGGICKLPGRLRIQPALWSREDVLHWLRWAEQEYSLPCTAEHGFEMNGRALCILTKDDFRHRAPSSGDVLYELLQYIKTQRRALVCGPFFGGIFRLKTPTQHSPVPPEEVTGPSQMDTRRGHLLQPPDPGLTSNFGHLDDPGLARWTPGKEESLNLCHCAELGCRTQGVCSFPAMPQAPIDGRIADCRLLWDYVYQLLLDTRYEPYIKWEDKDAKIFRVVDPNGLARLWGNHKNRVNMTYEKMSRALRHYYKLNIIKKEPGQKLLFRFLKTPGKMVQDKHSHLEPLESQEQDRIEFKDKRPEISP
The following applies: protein: recombinant; tags: N-terminal GST; dsDNA, one strand shown. In short, it runs like this: as §1

A further assay has as its target T11, ELF5 (Homo sapiens, UniProt Q9UKW6-2 1-255).
T11 sequence: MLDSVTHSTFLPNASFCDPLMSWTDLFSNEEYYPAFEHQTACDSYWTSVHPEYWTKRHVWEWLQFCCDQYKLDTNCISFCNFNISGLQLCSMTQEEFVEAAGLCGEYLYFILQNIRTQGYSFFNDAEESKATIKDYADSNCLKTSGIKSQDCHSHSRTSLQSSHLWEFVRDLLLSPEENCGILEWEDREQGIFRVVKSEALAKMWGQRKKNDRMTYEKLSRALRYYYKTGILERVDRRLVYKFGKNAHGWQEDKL
As to conditions: protein: recombinant; tags: N-terminal GST; dsDNA, one strand shown. In short, it runs like this:
as §1

A further assay addresses T12, ETV3 (Homo sapiens, UniProt P41162-2 1-143).
T12 sequence: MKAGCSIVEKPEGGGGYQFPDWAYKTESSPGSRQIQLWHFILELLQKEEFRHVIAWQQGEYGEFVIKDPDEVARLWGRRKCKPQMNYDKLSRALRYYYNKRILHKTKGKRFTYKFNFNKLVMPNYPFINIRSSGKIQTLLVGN
As to conditions: protein: recombinant; tags: N-terminal GST; dsDNA, one strand shown. The method, boiled down: as §1

For another assay, the target named is ETV6 (Homo sapiens, UniProt P41212 1-452). As to conditions: protein: recombinant; tags: N-terminal GST; dsDNA, one strand shown. In short, it runs like this: as §1
ETV6, sequence (P41212 whole entry): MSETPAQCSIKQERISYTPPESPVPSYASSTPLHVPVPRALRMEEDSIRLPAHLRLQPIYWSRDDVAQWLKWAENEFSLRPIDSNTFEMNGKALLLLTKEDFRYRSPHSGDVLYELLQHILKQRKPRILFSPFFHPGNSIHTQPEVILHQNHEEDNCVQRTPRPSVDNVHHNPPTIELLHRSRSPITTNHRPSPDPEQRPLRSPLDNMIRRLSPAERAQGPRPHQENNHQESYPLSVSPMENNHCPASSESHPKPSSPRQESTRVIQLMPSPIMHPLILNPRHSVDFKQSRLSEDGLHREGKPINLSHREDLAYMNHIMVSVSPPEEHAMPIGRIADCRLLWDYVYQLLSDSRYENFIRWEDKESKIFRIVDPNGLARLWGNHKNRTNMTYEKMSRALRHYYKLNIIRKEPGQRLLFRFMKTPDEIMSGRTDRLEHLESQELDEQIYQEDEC

This note sets out measurements from publication PMC7862700, “An all-to-all approach to the identification of sequence-specific readers for epigenetic DNA modifications on cytosine”.

ETV5, sequence (P41161 whole entry): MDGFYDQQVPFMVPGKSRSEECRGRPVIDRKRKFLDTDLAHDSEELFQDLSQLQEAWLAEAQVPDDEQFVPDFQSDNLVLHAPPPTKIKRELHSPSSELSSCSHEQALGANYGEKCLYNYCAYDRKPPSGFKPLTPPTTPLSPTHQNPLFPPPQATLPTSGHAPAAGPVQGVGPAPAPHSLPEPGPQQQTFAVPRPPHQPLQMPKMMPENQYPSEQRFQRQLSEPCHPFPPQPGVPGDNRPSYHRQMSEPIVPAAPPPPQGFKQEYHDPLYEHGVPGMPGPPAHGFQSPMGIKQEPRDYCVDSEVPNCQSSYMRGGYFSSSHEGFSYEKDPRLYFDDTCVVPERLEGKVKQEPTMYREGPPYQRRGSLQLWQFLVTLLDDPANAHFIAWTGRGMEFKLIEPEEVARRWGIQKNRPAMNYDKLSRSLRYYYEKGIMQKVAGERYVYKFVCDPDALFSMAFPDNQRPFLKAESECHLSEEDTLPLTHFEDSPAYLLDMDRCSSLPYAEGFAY
HSF1, sequence (Q00613 whole entry): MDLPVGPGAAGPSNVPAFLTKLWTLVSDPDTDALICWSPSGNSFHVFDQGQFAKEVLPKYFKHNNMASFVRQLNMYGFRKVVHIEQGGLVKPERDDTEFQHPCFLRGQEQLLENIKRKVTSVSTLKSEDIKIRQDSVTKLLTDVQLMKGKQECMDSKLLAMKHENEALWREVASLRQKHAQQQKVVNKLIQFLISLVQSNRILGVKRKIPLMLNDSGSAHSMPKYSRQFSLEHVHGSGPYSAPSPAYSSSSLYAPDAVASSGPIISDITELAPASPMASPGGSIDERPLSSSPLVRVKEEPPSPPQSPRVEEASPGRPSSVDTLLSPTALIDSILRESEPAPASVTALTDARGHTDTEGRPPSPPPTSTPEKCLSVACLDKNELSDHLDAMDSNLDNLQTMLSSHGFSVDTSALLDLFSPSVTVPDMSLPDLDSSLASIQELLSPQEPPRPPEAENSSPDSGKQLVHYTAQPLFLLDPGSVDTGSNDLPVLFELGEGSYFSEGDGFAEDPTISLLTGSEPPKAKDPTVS
CRX, sequence (O43186 whole entry): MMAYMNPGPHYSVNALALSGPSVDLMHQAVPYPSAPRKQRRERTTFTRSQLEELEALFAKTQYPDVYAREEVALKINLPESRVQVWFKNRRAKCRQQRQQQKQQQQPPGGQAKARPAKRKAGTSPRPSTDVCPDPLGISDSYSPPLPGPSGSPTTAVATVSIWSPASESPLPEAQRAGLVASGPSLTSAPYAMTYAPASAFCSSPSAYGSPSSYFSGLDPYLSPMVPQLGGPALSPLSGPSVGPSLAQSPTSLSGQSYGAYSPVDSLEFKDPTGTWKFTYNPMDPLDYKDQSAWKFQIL

On to CTGGTA, for which the binding signal was 1.23 fold enrichment (6-mer frequency, TF over GST control) in the assay with FEV; 1.25 fold enrichment (6-mer frequency, TF over GST control) with ETV5; 1.75 fold enrichment (6-mer frequency, TF over GST control) with HSF1; 1.28 fold enrichment (6-mer frequency, TF over GST control) with SPIC; 1.4 fold enrichment (6-mer frequency, TF over GST control) with ELF4; 1.29 fold enrichment (6-mer frequency, TF over GST control) with ELK4. Besides, the binding signal is 1.41 fold enrichment (6-mer frequency, TF over GST control) with ETV2; 1.2 fold enrichment (6-mer frequency, TF over GST control) with ELF3; 1.38 fold enrichment (6-mer frequency, TF over GST control) with CRX; 1.24 fold enrichment (6-mer frequency, TF over GST control) with ETV1; 1.28 fold enrichment (6-mer frequency, TF over GST control) with ERF; 1.34 fold enrichment (6-mer frequency, TF over GST control) with ETV3L. Also, the binding signal with ETS2 is 1.32 fold enrichment (6-mer frequency, TF over GST control); with SPDEF, 1.4 fold enrichment (6-mer frequency, TF over GST control); with ETV7, 1.4 fold enrichment (6-mer frequency, TF over GST control); with ELF5 it was 1.35 fold enrichment (6-mer frequency, TF over GST control); in the assay with ETV3, 1.29 fold enrichment (6-mer frequency, TF over GST control); with ETV6, 1.29 fold enrichment (6-mer frequency, TF over GST control).
